Screening results as filed in PubChem.
KCNQ2 inh: blocks the rat KCNQ2 potassium channel. O88943. CHO-K1 KCNQ2, FluxOR thallium flux, 20 min; hits give low values. B-score at 10 µM. hit rate 1.1% among 310,000;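 active = fluorescence ratio B-score at most minus 3 library SDs, with starting brightness B-score within 2 library SDs, cut at about -5.5 in these data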
Target sequence (O88943 whole entry, looked up): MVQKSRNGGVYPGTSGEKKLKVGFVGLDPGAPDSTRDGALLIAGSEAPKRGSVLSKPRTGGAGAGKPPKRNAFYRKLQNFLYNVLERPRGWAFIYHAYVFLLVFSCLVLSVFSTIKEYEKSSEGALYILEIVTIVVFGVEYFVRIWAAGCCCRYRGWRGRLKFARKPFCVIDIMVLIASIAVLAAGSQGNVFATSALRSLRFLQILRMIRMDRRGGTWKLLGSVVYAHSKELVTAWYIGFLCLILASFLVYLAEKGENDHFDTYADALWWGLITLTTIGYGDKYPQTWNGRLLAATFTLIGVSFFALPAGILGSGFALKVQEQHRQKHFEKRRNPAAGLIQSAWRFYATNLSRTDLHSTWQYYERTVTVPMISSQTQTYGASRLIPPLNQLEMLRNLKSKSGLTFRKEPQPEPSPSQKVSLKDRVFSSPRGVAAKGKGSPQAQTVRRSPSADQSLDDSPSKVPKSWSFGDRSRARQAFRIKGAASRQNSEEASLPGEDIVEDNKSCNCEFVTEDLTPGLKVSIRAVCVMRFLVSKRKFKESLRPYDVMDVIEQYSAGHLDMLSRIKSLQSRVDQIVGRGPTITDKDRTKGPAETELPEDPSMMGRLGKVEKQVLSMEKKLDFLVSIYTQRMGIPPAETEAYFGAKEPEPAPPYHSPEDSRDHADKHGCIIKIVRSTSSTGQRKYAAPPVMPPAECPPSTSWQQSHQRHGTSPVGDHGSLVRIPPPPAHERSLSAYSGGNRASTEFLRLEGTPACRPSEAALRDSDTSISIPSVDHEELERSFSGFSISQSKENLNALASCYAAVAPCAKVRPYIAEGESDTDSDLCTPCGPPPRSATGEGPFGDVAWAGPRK
KCNQ2 enhance: enhances the rat KCNQ2 potassium channel; O88943; CHO-K1 KCNQ2, FluxOR thallium flux fluorescence; hits give high values; B-score at 10 µM; hit rate 0.54% among 310,000; AID 2239;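 active = fluorescence ratio B-score at least 3 SD of library B-scores, with initial fluorescence B-score within 3 of them, cut at about 5.3 in these data; same plate scores as AID 2156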;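 note: B-score of peak minus minimum over baseline fluorescence ratio after K+ and Tl+ stimulus; positive B-score means potentiation of KCNQ2 with more thallium influx and brighter signal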
KCNQ2 inh conf: confirmation of rat KCNQ2 potassium channel inhibitors; shares compounds with KCNQ2 inh; activity change, negative = inhibition, % at 10 µM; KCNQ2-expressing cells, thallium flux, inhibition; hits give low values; hit rate 57% among 1,000;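 note: 0% = vehicle wells and values are ratio percent relative to vehicle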
KCNQ1 spec: KCNQ2 inhibitor that also affects human KCNQ1 channel; hit rate 15% among 1,000; activity change, negative = inhibition, % at 10 µM; KCNQ1-expressing cells, FluxOR thallium flux fluorescence; hits give low values; shares compounds with KCNQ2 inh; AID 493026;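 active = activity change at least 3 SD of negative controls below their mean in both duplicate wells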;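 note: CHO cells stably transfected with KCNQ1 and depolarized by potassium stimulus; peak minus minimum fluorescence over baseline after thallium addition; 0% = vehicle negative control and -100% = blank without thallium stimulus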
CHO parental ctr: KCNQ2 inhibitor counter-screen hit in parental CHO cells. shares compounds with KCNQ2 inh. thallium flux counter-screen; hits give low values. activity change, % at 10 µM. hit rate 14% among 1,000. AID 493029;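 note: 0% = vehicle negative controls with stimulus buffer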
KCNQ2 inh confirm: blocks rat KCNQ2 current in automated patch clamp; KCNQ2-expressing cells; hit rate 49% among 550; calls only at 10 µM; AID 588531; shares compounds with KCNQ2 inh
The depositor's hits bear a star. Rows were chosen to be rich in hits. Some 1.6% of all compounds tested hit in one or more screens of this group. Unless noted, the rule behind the calls is not given here.

Screening Cc1ccc(-c2csc(N3C(=N)SCC3=O)n2)cc1 returned KCNQ2 inh inactive and KCNQ2 enhance 0.11.
Screening CC1CN(C(=O)c2ccc(COc3ccc4ccccc4c3)o2)CC(C)O1 (stereo not given) returned KCNQ2 inh -10*, KCNQ2 enhance -10, KCNQ2 inh conf inactive, KCNQ1 spec inactive and CHO parental ctr inactive.
Screening CC(C)=CCC/C(C)=C/CCC(C)NCCN1CCNCC1 (stereo not given) returned KCNQ2 inh inactive.
For CCCNC(=S)Nc1ccc(Br)cc1 the results were KCNQ2 inh inactive and KCNQ2 enhance 2.3.
Screening CC(NCc1ccc(OCc2ccc(Cl)cc2)cc1)C(O)c1ccccc1 (stereo not given) returned KCNQ2 inh inactive.
Screening Cc1ccccc1CSc1nnc(-c2cccs2)n1Cc1ccco1 returned KCNQ2 inh -9.9*, KCNQ2 enhance -9.9, KCNQ2 inh conf inactive, KCNQ1 spec inactive and CHO parental ctr inactive.
Screening COc1ccc(-c2nc3ccccc3n2Cc2ccccc2)cc1 returned KCNQ2 inh inactive.
Screening CCOC(=O)N1CCC(NC(=O)CSCc2nc(-c3ccc(OC)cc3)oc2C)CC1 returned KCNQ2 inh inactive.
For COCCNC(=O)COC(=O)c1cc(-c2ccc(OC)cc2)nc2ccccc12 the results were KCNQ2 inh inactive.
CN(C)C(C(=O)Nc1cc(Cl)cc(Cl)c1)c1ccccc1 (stereo not given) was read as KCNQ2 inh -8.3*, KCNQ2 enhance -8.3, KCNQ2 inh conf -29%*, KCNQ1 spec inactive, CHO parental ctr inactive and KCNQ2 inh confirm active.
Nc1ncnc2c1cnn2-c1ccccc1 was read as KCNQ2 inh inactive and KCNQ2 enhance 1.2.
`CC(C)C(c1nnnn1Cc1ccccc1)N(Cc1ccco1)Cc1cccs1` (stereo not given) gave KCNQ2 inh -9*, KCNQ2 enhance -9, KCNQ2 inh conf -44%*, KCNQ1 spec -45%*, CHO parental ctr -41%* and KCNQ2 inh confirm inactive.
Screening NC(=O)C1(N2CCCCC2)CCN(S(=O)(=O)c2cc(Cl)sc2Cl)CC1 returned KCNQ2 inh inactive.
Screening CN(CC(=O)Nc1ccc(F)c(F)c1F)C(=O)C1CCC1 returned KCNQ2 inh inactive.
Cn1ccnc1CN1CCCCC1C(=O)Nc1ccc(Oc2cccnc2)cc1 (stereo not given) was read as KCNQ2 inh inactive.
Cc1ccc(N(C(=O)CNC(=O)c2ccco2)C(C(=O)NC2CCCC2)c2cccnc2)cc1F (stereo not given) was read as KCNQ2 inh inactive.
`O=C(NCCc1nnc2ccc(SCC(=O)N3CCCC3)nn12)c1ccc(F)cc1` gave KCNQ2 inh inactive.
For C=CCNC(=O)c1ccccc1NC(=O)C1CC(=O)N(C(C)C)C1 (stereo not given) the results were KCNQ2 inh inactive and KCNQ2 enhance 0.14.
`CCC(C)[C@H](NS(=O)(=O)c1ccc(C)cc1)C(=O)N1CCC(C(=O)N2CCC(C(=O)OC)CC2)CC1` (stereo not given in full) gave KCNQ2 inh inactive and KCNQ2 enhance 0.31.
`COc1ccc(-n2nc(C(=O)NCC(=O)N3CCN(c4ccccn4)CC3)c3ccccc3c2=O)cc1OC` gave KCNQ2 inh inactive.
For c1ccc(-c2oc3ncnc(NCCCn4ccnc4)c3c2-c2ccccc2)cc1 the results were KCNQ2 inh inactive.
For C=CCNC(=O)N1CCCC(C(=O)c2cccc(OC(C)C)c2)C1 (stereo not given) the results were KCNQ2 inh inactive.
`CC1CCCN(C(=O)N2c3ccccc3Sc3ccccc32)C1` (stereo not given) gave KCNQ2 inh -6.9*, KCNQ2 enhance -6.9, KCNQ2 inh conf -15%*, KCNQ1 spec inactive, CHO parental ctr inactive and KCNQ2 inh confirm inactive.
CC(C)CN(CCNC(=O)CN1C(=O)COc2ccc(S(=O)(=O)N3CCC(C)CC3)cc21)CC(C)C was read as KCNQ2 inh inactive.
C=CCNC(=O)COC(=O)c1ccc(Cl)c(S(=O)(=O)N(Cc2ccccc2)c2ccccc2)c1 was read as KCNQ2 inh inactive.
Screening O=C(Sc1nnc(-c2ccccc2)o1)N1c2ccccc2Sc2ccccc21 returned KCNQ2 inh -6.8*, KCNQ2 enhance -6.8, KCNQ2 inh conf inactive, KCNQ1 spec inactive and CHO parental ctr inactive.
For COc1ccc(-c2cc(C(=O)Nc3ccccc3N3CCOCC3)c3ccccc3n2)cc1OC the results were KCNQ2 inh -8.2*, KCNQ2 enhance -8.2, KCNQ2 inh conf -38%*, KCNQ1 spec -35%*, CHO parental ctr -28%* and KCNQ2 inh confirm active.
`CCOC(=O)c1c(NC(=O)CS(=O)(=O)c2cn(CC)c3ccccc23)sc2c1CCCC2` gave KCNQ2 inh -11*, KCNQ2 enhance -11, KCNQ2 inh conf -36%*, KCNQ1 spec inactive, CHO parental ctr inactive and KCNQ2 inh confirm active.
COc1cc(/C=C(\NC(C)=O)C(=O)N2CCCCC2)ccc1OC(C)=O was read as KCNQ2 inh inactive.
OCC1(CCc2ccccc2)CCCN(CCCc2ccccc2)C1 (stereo not given) was read as KCNQ2 inh -6.6*, KCNQ2 enhance -6.6, KCNQ2 inh conf -36%*, KCNQ1 spec -34%*, CHO parental ctr -26%* and KCNQ2 inh confirm inactive.
`CCCOc1ccc(C(=O)NC2CCSc3ccccc32)cc1` (stereo not given) gave KCNQ2 inh inactive.
Cc1ccc(C(C(=O)NCc2ccc(F)cc2)N(C(=O)c2csnn2)C2CC2)o1 (stereo not given) was read as KCNQ2 inh -8.7*, KCNQ2 enhance -8.7, KCNQ2 inh conf -20%*, KCNQ1 spec inactive, CHO parental ctr inactive and KCNQ2 inh confirm active.
For CCOC(=O)c1c(NC(=O)CS(=O)(=O)c2cn(CC)c3ccccc23)sc2c1CCCCC2 the results were KCNQ2 inh -7*, KCNQ2 enhance -7, KCNQ2 inh conf -25%*, KCNQ1 spec inactive, CHO parental ctr inactive and KCNQ2 inh confirm active.
Screening COc1cc(CN2CCN(C(=O)c3cccc4ccccc34)CC2)cc(OC)c1O returned KCNQ2 inh inactive.
OCCNc1nc(Nc2ccccc2)nc2ccccc12 was read as KCNQ2 inh inactive and KCNQ2 enhance 3.1.
OC1OC[C@@H](O)[C@H](O)[C@H]1O (stereo not given in full) was read as KCNQ2 inh inactive.
Screening Cc1nnsc1S(=O)c1ccc(F)cc1 (stereo not given) returned KCNQ2 inh inactive and KCNQ2 enhance 0.41.
